# This is part of a sample that, as a whole, favours compounds with a hit. Of some 83,000 tested, about 20% had one in any assay.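 The endpoint reported here, percent growth, reads 100 for growth as untreated, 0 for no net growth and -100 for all cells dead.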 Unmarked numbers belong to inactive results. Activity calls are given as the source filed them. How the source made its calls: active means growth percent below 10; inactive means the rest.
# How the values were obtained:
# Assay in all cases: NCI-60 one-dose screen, 48 h (100 = growth as untreated, 0 = no growth, -100 = all killed)
# [1] = test system: RPMI-8226 leukemia; settings: 10 µM
# [2] = test system: OVCAR-8 ovarian; settings: 10 µM
# [3] = test system: OVCAR-5 ovarian; settings: 10 µM
# [4] = test system: OVCAR-4 ovarian; settings: 10 µM
# [5] = test system: SK-OV-3 ovarian; settings: 10 µM
# [6] = test system: IGROV1 ovarian; settings: 10 µM
# [7] = test system: OVCAR-3 ovarian; settings: 10 µM
# [8] = test system: HS 578T breast; settings: 10 µM
# [9] = test system: NCI/ADR-RES ovarian; settings: 10 µM
# [10] = test system: BT-549 breast; settings: 10 µM
# [11] = test system: MDA-MB-435 melanoma; settings: 10 µM
# [12] = test system: SW-620 colon; settings: 10 µM
# [13] = test system: MCF7 breast; settings: 10 µM unless noted
# [14] = test system: HCT-116 colon; settings: 10 µM
# [15] = test system: HCC-2998 colon; settings: 10 µM
# [16] = test system: KM12 colon; settings: 10 µM
# [17] = test system: T-47D breast; settings: 10 µM
Structure (SMILES),growth [1],growth [2],growth [3],growth [4],growth [5],growth [6],growth [7] [%],growth [8],growth [9],growth [10],growth [11],growth [12],growth [13],growth [14],growth [15],growth [16],growth [17] [%]
CN(C)CCN(C)CC(C)(C)C(=O)/C=C/c1ccc(Cl)cc1,-24.1% (active),-35.4% (active),3.63% (active),7.86% (active),5.56% (active),15.6%,10.4,-4.14% (active),-36.1% (active),-34.5% (active),0.434% (active),-24.2% (active),-8.84% (active),-92.1% (active),-92.9% (active),-23.7% (active),–
CCS(=O)(=O)CCCl,101%,104%,105%,101%,104%,107%,116,96.4%,105%,95.9%,104%,102%,76.8%,98.7%,125%,99.1%,–
CCCNC(=O)c1ccc(S(N)(=O)=O)cc1,96.9%,122%,89.7%,84.3%,105%,135%,113,–,99.5%,120%,117%,94.5%,95%,96.4%,100%,106%,96
CN(C)c1ccc2oc(=O)c3ccccc3c2c1,74.1%,104%,91.9%,69.2%,101%,95.3%,–,–,94.9%,40.3%,109%,85.2%,72.9%,83.2%,88.5%,90.9%,96.1
O=C(Cc1nc2ccc([N+](=O)[O-])cc2nc1CC(=O)c1cccnc1)c1cccnc1,94.5%,31.2%,101%,57.7%,47.9%,73.9%,65.1,7.13% (active),30.4%,8.87% (active),89.8%,81.3%,47.4%,50.5%,96.2%,63.1%,–
c1ccc(Cc2ccccc2)cc1,107%,–,99.3%,109%,113%,–,108,76.6%,104%,123%,112%,106%,113%,114%,106%,98.9%,93.4
CCOC(=O)c1cc(/C=C/c2cccc(Cl)c2)on1,–,99.5%,101%,83.7%,111%,–,99.1,76.4%,91%,87.2%,83%,84.2%,13.9%,-57.7% (active),97.2%,57.4%,–
COC(=O)c1ccccc1Br,104%,105%,–,103%,–,108%,106,113%,100%,109%,98.5%,109%,106%,92%,106%,94.7%,109
Cc1ccc(C)n1-c1ccsc1C(=O)NNC(=O)CCl,–,106%,111%,93.5%,95.2%,–,93.2,92.7%,98.5%,70.1%,92.1%,108%,78.4%,78%,116%,104%,–
COc1ccc(C2(O)CCCCC2)cc1,–,107%,111%,112%,107%,111%,–,93.5%,104%,112%,107%,102%,102%,99.1%,104%,107%,98.2
O=C(NCCNC(=O)c1ccc(Cl)cc1Cl)c1ccc(Cl)cc1Cl,–,94.7%,119%,104%,98.7%,100%,111,107%,97.6%,111%,106%,113%,102%,104%,100%,–,99.3
COC(=O)c1cccc(Br)c1,106%,112%,–,112%,118%,116%,121,117%,106%,107%,94%,114%,116%,97.8%,107%,112%,111
CN1C(=O)CN2CCc3ccccc3C2c2cc(Cl)ccc21 (stereo not given),88.3%,101%,–,104%,90.7%,-12.2% (active),–,-5.49% (active),96.7%,99.7%,105%,-33.6% (active),84.5%,82.5%,98.1%,106%,104
c1c(-c2cc(C3CC3)[nH]n2)n[nH]c1C1CC1,105%,102%,93.6%,109%,–,111%,–,101%,98.8%,94%,109%,102%,92.8%,83.6%,102%,109%,–
O=C(Nc1ccccc1)OCCc1ccccc1,–,103%,92.7%,91.4%,110%,–,118,120%,–,98.1%,99%,106%,93.7%,109%,99.7%,111%,104
CC(C(=O)O)(C1CCCCC1)C1(O)CCCCC1 (stereo not given),–,104%,109%,108%,101%,101%,107,119%,106%,103%,105%,105%,105%,104%,96.3%,98.4%,102
CC(=O)Cc1cc(-c2cc(CC(C)=O)[nH]n2)n[nH]1,109%,98.5%,90.2%,101%,–,104%,111,93.2%,96.7%,88.4%,103%,98.5%,93.2%,103%,112%,105%,–
COc1cc(CCN=Cc2ccccc2O)c([N+](=O)[O-])cc1OC,105%,107%,–,120%,108%,96.5%,–,114%,103%,91.2%,110%,104%,104%,95%,101%,107%,97.9
C=CCNc1nnc(C)s1,101%,–,96%,113%,115%,–,110,101%,103%,122%,124%,107%,102%,104%,112%,101%,95.4
COc1ccc(-c2cc(-c3cc(-c4ccc(OC)cc4)nc(N)n3)nc(N)n2)cc1,–,99.1%,93.5%,99.6%,–,109%,107,96.4%,100%,95.2%,97.5%,97.5%,91.2%,103%,112%,101%,–
COc1ccccc1N1CCN(C(=S)Nc2ccccc2)CC1,90.9%,97.6%,–,108%,99.5%,98.9%,–,104%,95.8%,91.7%,102%,103%,99.5%,103%,134%,–,90.9
Nc1ccccc1SC(CC(=O)c1ccccc1)c1c(Cl)cccc1Cl (stereo not given),–,68.7%,89.6%,66%,73.3%,–,46.5,84.9%,69.2%,68%,39.7%,10.2%,14.8%,-29.7% (active),86.9%,33.1%,69.4
